Only a selection was taken, and hits are over-represented in it overall.
VP16 counter: inhibits Gal4-VP16 luciferase reporter, ROR gamma counter-screen. 310,000 compounds, 3.5% hits. AID 2546. Potency, µM (titrated, usually from 53.6 µM), inactives show top-dose activity, negative = inhibition, usual class: inhibitors. Drosophila S2 Gal4-VP16 UAS-luciferase, luminescence, 20 h;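 also: Gal4-VP16 expression switched on by copper sulfate through the metallothionein promoter; potency is read from the fitted curve at half-maximal effect; % is scaled to controls: 0 for no effect and ±100 for the full control effect; nearly all actives have a fitted effect of over 50% in size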
Giardia kill: kills Giardia lamblia | Giardia lamblia trophozoite viability | activity change, % at 7.66 µM, hits read low | 340,000 compounds, 0.15% hits; in the data active = activity change below about -80%; inconclusive = between about -30% and that limit;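 also: parasites exposed to compound for two days anaerobically before the ATP read; % is scaled to controls: 0 for no effect and ±100 for the full control effect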
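Anaerobic 48 hrs incubation at 37 deg C of 100 trophozoites/well with test compounds; ATPLite 1-Step luminescence, 15-30 min RT, reports cellular ATP as viability.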
RORgamma inh: inhibitors of mouse ROR gamma transcriptional activity | Drosophila S2 Gal4-RORgamma UAS-luciferase reporter, 20 h | Potency, µM (series often up to 53.6 µM), without a hit: at the top dose activity change, negative = inhibition, most hits filed as inhibitors | 310,000 compounds, 5.4% hits | AID 2551; also: potency is read from the fitted curve at half-maximal effect; % is scaled to controls: 0 for no effect and ±100 for the full control effect; nearly all actives have a fitted effect of over 60% in size
Target sequence (P51450 whole entry, looked up, the tested form may be a part): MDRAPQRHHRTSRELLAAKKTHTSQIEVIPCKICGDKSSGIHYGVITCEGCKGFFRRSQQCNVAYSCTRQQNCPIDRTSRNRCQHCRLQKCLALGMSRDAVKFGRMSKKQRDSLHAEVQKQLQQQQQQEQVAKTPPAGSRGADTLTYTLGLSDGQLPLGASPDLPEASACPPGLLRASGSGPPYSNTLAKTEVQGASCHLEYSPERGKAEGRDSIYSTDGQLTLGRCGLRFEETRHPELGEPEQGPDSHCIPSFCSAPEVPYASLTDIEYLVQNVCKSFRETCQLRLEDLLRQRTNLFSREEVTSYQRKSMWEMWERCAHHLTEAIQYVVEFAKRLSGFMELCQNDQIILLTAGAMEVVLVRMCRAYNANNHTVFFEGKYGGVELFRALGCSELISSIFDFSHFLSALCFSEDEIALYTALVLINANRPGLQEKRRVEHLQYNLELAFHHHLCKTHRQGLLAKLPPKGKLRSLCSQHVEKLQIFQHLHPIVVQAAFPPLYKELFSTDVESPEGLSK
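Stably transfected Drosophila Schneider cells are the test system, with ROR gamma fused to Gal4 and luciferase under UAS control; luminescence is read after 20 hr of 700 uM copper sulfate induction at ambient temperature.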
ERG-DNA inh: ERG Ets/DNA interaction inhibition. P11308. fluorescence polarization, His-ERG Ets domain / labelled DNA. Potency, µM (doses to about 76.9 µM), for the others: at the highest dose FP activity, negative = inhibition, most hits filed as inhibitors. 370,000 compounds, 0.028% hits. AID 624246; active = well fitted inhibition curve with a large enough effect in the polarisation, with a control signal flat; inconclusive = small, poorly fitted or top-dose-only effect, or effect the other way, or a change in a side signal; inactive = no such curve, though single readings can be large or run the other way; the % refers to the polarisation;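 also: polarization taken with two DNA probes labelled with fluorescein and Texas red; potency is read from the fitted curve at half-maximal effect; % of control where 0% means no effect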
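His-tagged ERG Ets domain (1 uM in the protein solution; 300mM KCl, 50mM Tris-HCl, 1mM EDTA, 1mM DTT, pH 7.5) received compound, then a probe mix of 5 nM fluorescein-DNA and 100nM Texas-615-DNA. Fluorescence polarization was read for both dyes.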
Integrin act MD: integrin-mediated muscular dystrophy alleviation activation. alpha7betagal myoblasts, beta-gal FDG fluorescence, 48 h. Potency, µM (series often up to 38.3 µM), inactives show at the highest dose activation, hits mostly activators. 350,000 compounds, 0.064% hits. AID 624291;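 also: potency is read from the fitted curve at half-maximal effect; 100% = response of the positive control SU9516; nearly all actives have a fitted effect of over 60% in size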
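alpha7betagal+/- myoblasts (passage 13, 250/well) treated 48 h at 37C with compounds at 1:260 dilution of DMSO stock. Lysed, then beta-galactosidase activity read as FDG fluorescence (ex 480/em 540) after 30 min, with pre-read for autofluorescence.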
The depositor's hits bear a star; ? = inconclusive; nt = no result shown; [ ] = dose if it differs, or a comment. Unless noted, calls follow the shape of the dose curve; as a rule, active = well fitted curve in the direction sought with a large enough effect; inconclusive = small, poorly fitted or top-dose-only effect, or another doubt; inactive = no such curve, though single readings can be large; an effect the other way counts as inactive or inconclusive.

SMILES	VP16 counter	Giardia kill	RORgamma inh	ERG-DNA inh	Integrin act MD
COc1cc(/C=N\NC(C)=O)ccc1OC/C=C/c1ccccc1	0.45µM*	-14	?	10%	-23%
C1=C(CN2CCOCC2)COc2c1cccc2OC[C@@H]1CNCCO1	-7%	nt	-11%	nt	nt
Cc1ccc(S(=O)(=O)Nc2ccccc2C(O)c2ccccc2)cc1 (stereo not drawn)	-11%	-3	0%	1%	0%
CCCCCCCCCCCCCCCCOC[C@H](COP(=O)([O-])OCC[N+](C)(C)C)OC(=O)CCCCCCCC(=O)O	?	nt	-27%	nt	nt
CC1CCN(C(=O)c2ccc(NC(=O)c3cccs3)cc2)CC1	-3%	-15	44%	13%	-11%
Oc1ccc2ccccc2c1/C=N/c1nccs1	-7%	-7	1%	-1%	-25%
S=c1nc2c(n[nH]1)c1ccccc1n2CCc1ccccc1	1.4µM*	-9	2.2µM*	1%	16%
COc1ccc(-c2cc(C(=O)OCC(=O)NC3CC3)c3ccccc3n2)cc1	nt	12	nt	-3%	0%
O=C(CCc1ccccc1)NNC(=O)c1ccccn1	?	18	10µM*	5%	-32%
CCc1nnc(NC(=O)c2cc3c(s2)CCCCC3)s1	nt	-1	nt	-1%	19%
Cn1sc(=O)n(Cc2ccccc2)c1=O	?	nt	3.2µM*	nt	nt
O=C(NN=C1CCCCCC1)c1cc(-c2ccccc2)nc2ccccc12	12%	24	?	-13%	-52%
O=C1c2cccc3c([N+](=O)[O-])ccc(c23)C(=O)N1c1ccccn1	-8%	-2	1%	-3%	-3%
FC(F)(F)c1ccccc1NC(=S)N1CCc2ccccc2C1	?	-3	16µM*	-2%	0%
Cc1ccc(C)c(C(=O)COC(=O)CCN2C(=O)C3C4CCC(C4)C3C2=O)c1 (stereo not drawn)	nt	-1	nt	3%	21%
Cc1ccc(NN2C(=O)C=C(c3ccccc3)C2=O)cc1	5µM*	-20	3.5µM*	-18%	-25%
N#Cc1ccc(C(=O)Nc2ccc3ccccc3c2)cc1	-2%	-8	-30%	-6%	-1%
Fc1ccccc1CNc1ncnc2sccc12	?	-6	?	2%	-22%
COc1cc(-c2cc3n(C)c(C)c(CCC(=O)NC4CCCCC4)c(=O)n3n2)cc(OC)c1OC	nt	nt	nt	-7%	nt
C/C(=N\NC(=O)CCCNc1ccc(C)cc1)c1ccccn1	13µM*	5	2.2µM*	-2%	-10%
Nc1c(Cl)ncnc1N/N=C/c1ccccn1	0.89µM*	-16	0.4µM*	2%	-43%
O=C(CNC(=O)c1cccs1)N/N=C/c1c(F)cccc1Cl	4%	3	17%	-5%	25%
Nc1nonc1-n1nnc(C(=O)N/N=C/c2ccoc2)c1CSc1ccc(Cl)cc1	13µM*	-3	7.1µM*	2%	-19%
CCN=c1scc(-c2ccc(F)cc2)n1/N=C/c1ccccn1	2%	2	18µM*	1%	-4%
O=C(CCCN1C(=O)/C(=C/c2ccccc2Cl)SC1=S)NNC(=O)c1cccnc1	-14%	33	17%	10%	-3%
SMILES	VP16 counter	Giardia kill	RORgamma inh	ERG-DNA inh	Integrin act MD
COc1ccc(OCC(=O)Sc2ccc(C)cc2)cc1	1%	0	3.2µM*	5%	17%
CC1(C)CC(=O)C2=C(C1)NC(Nc1nc3ccccc3o1)=NC2c1ccccn1 (stereo not drawn)	1.1µM*	8	3.5µM*	-3%	-14%
CC(=O)c1cccc(N(C(=O)CNC(=O)c2ccco2)C(C(=O)NC2CCCC2)c2ccco2)c1 (stereo not drawn)	-5%	6	0%	-1%	?
COc1cnc(-c2ccccn2)nc1Sc1cccc(Cl)c1	8.9µM*	-22	2µM*	-2%	-7%[7.66 µM]
Cc1nn(-c2ccc3ccccc3c2)c(=O)c2ccccc12	2%	-13	1%	13%	-24%
COc1ccc(C(=O)NC(=S)NCc2ccc(-c3nc4ccccc4o3)cc2)cc1OC	2.5µM*	-24	1.3µM*	-4%	-6%

Screens from PubChem BioAssay.
